Laboratory results published in PubChem BioAssay (Tox21).
Results filed as inconclusive are left out. A number with no mark means an inactive call. The source made the active and inactive calls. Calls come from the whole dose curve; as a rule, active = well fitted cell-killing curve with a large enough effect in the repeat runs; inconclusive = weak or mixed curves, or effect the other way; inactive = no such curve, though single readings can be large or run the other way.

Experiment: qHTS assay for identifying genotoxic compounds that show differential cytotoxicity against isogenic chicken DT40 cell lines with known DNA damage response pathways - Rev3 mutant cell line (AID 743014); note: nearly all actives have a fitted effect of over 55% in size
Conditions: chicken DT40 Rev3-/- viability, CellTiter-Glo, 40 h; series mostly up to 68.4 µM; activity, negative = cytotoxicity: at the top concentration
Source text: National Center for Advancing Translational Sciences [NCATS]
NIH Chemical Genomics Center [NCGC]
U.S. Environmental Protection Agency [EPA]
National Institutes of Environmental Health Sciences [NIEHS]
National Toxicology Program [NTP]
U.S. Food and Drug Administration [FDA]
DNA repair pathways play a critical role in cellular homeostasis by repairing DNA damage induced by endogenous processes and xenobiotics. Isogenic chicken DT40 cell lines deficient in different DNA repair pathways can be used to identify genotoxic compounds and aid in characterizing the nature of the DNA damage induced. Two DNA repair-deficient cell lines with disrupted genes, Rad54/Ku70 or Rev3, were used to screen the Tox21 10K compound library. Possible genotoxicity was based on the presence of a significant increase in cytotoxicity in one or more of the DNA repair-deficient cell lines compared to that observed in the parental DNA repair-proficient cell line. CellTiter Glo viability assay (Promega, Madison, WI) was used to measure cell viability in these cells after compound treatment. This assay includes the data from the Rev3 mutant cell line.
Tox21 Assay Protocol Summary:
300 DT40 mutant cells in 5 uL/well were dispensed into white, solid-bottom 1536-well plates using a Multidrop Combi (ThermoFisher Scientific, Waltham, MA) dispenser. After the assay plates were incubated at 37 C/5% CO2 for approximately 0.5 hour, 23 nL of compounds dissolved in DMSO, positive controls or DMSO only was transferred into the assay plate by a pintool work station (Kalypsys, San Diego, CA). The assay plates were incubated at 37 C/5% CO2 for 40 hours. After 5 uL per well of CellTiter-Glo reagent was added into each well of the assay plates, the plates were incubated for 30 min at room temperature and the luminescence intensity of the plates was measured using a ViewLux (PerkinElmer, Shelton, CT) plate reader.
% is set by controls: 0 for no effect and ±100 for the full control effect; potency is the fitted concentration of half-maximal effect.

Row | Structure (SMILES) | activity, negative = cytotoxicity | Potency
1 | CC(C)=CCOC(=O)c1ccccc1 | -6.78% | –
2 | C=C(C)C1CCC(C)(O)CC1 (stereo not given) | 0.229% | –
3 | COc1ccc(OC)c(Cl)c1 | -20.4% | –
4 | CN(C)C(=O)CNC(=O)Cc1ccccc1 | -2.29% | –
5 | O=C(O)c1ccc(Cl)cc1Cl | 3.24% [at 95 µM] | –
6 | Nc1cccc(O)c1 | -8.73% [at 95 µM] | –
7 | CO[C@@H]1[C@@H](OC(N)=O)[C@@H](O)[C@H](Oc2ccc3c(O)c(NC(=O)c4ccc(O)c(CC=C(C)C)c4)c(=O)oc3c2C)OC1(C)C | 4.08% [at 31.4 µM] | –
8 | CN1C(C)(C)CCCC1(C)C | 6.13% | –
9 | CC(C(=O)O)c1ccc2c(c1)CC(=O)c1ccccc1S2 (stereo not given) | -0.682% | –
10 | CCOC(=O)c1ncn2c1CN(C)C(=O)c1cc(F)ccc1-2 | 1.1% | –
11 | CC(C)CCCC(C)(C)O | -16.6% | –
12 | CCCCCCOC(=O)CC | -21.1% | –
13 | C=C(C)C(=O)OCC(C)(C)COC(=O)C(=C)C | -28.7% | –
14 | COC(=O)c1ccccc1C(=O)c1ccc(OCCN2CCCCC2)cc1 | – | 1.06 µM (active)
15 | C=CC(OCC)OCC | 1.03% | –
16 | CCOC(=O)/C=C/c1ccccc1 | 12% | –
17 | BrCCCCCBr | 7.34% [at 95 µM] | –
18 | O=C1O[C@@H]2[C@@H](O)[C@H](O)O[C@@H]2[C@H]1O | – | inactive
19 | CCCOC(OCCC)OCCC | -17.7% | –
20 | O=S(=O)(O)c1ccc2cc(O)c(S(=O)(=O)O)cc2c1 | 9.35% | –

Row | Structure (SMILES) | activity, negative = cytotoxicity | Potency
21 | Cc1ccc(S(=O)(=O)O)c(C)c1 | 0.752% | –
22 | Cc1ccccc1OCC(O)CO (stereo not given) | 9.59% | –
23 | O=C(NCCN1CCOCC1)c1ccc(Cl)cc1 | – | inactive
24 | Oc1cn2c(n1)Nc1ccc(Cl)c(Cl)c1C2 | 1.12% | –
25 | CC(=O)Nc1ccc(S(=O)(=O)Cl)cc1 | 0.511% | –
26 | Nc1ccc([N+](=O)[O-])c(N)c1 | 2.6% | –
27 | CC(C)(C)OC(=O)c1ccc(O)cc1 | -2.7% | –
28 | O=P(O)(O)OP(=O)(O)O | -8.67% | –
29 | O=C(O)c1cc(Cl)cc([N+](=O)[O-])c1Cl | -3.62% | –
30 | CCNC(=O)C1CC(C)CCC1C(C)C (stereo not given) | -4.51% | –
31 | CN(C)CCOCCO | 2.09% | –
32 | Cc1ccc2c(c1)OCC(=O)CO2 | 3.02% | –
33 | Nc1ccc2cc(S(=O)(=O)O)cc(O)c2c1 | -2.23% | –
34 | CCCCNC1CC(C)(C)NC(C)(C)C1 | – | 48.6 µM (active)
35 | CC(=O)CCCCn1c(=O)c2c(ncn2C)n(C)c1=O | -1.38% [at 31.4 µM] | –
36 | CC(=O)OC(C)OC(=O)C(C)c1ccc(-c2ccccc2)c(F)c1 (stereo not given) | – | inactive
37 | CCCCCCCCC(=O)Cl | 5.06% [at 95 µM] | –
38 | NCCS | -15.9% | –
39 | Cc1cc(Cl)c(C)cc1Cl | -12.3% | –
40 | CN(C)c1ccc(C=O)cc1 | -10.7% | –
